From PubChem BioAssay (NCI)
About 83,000 compounds went through this panel and 20% of them were active in at least one assay; those are over-represented in the sample as a whole.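 96-well plates, one dose, 48 hours. Percent growth reported; active if below 10.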 Calls of active or inactive are those of the source.

How the values were obtained:
Assay in all cases: NCI-60 one-dose screen, 48 h (100 = growth as untreated, 0 = no growth, -100 = all killed)
Conditions in all cases: 10 µM unless noted
DU-145 prostate = test system: DU-145 prostate
K-562 leukemia = test system: K-562 leukemia
MALME-3M melanoma = test system: MALME-3M melanoma
MDA-MB-231 breast = test system: MDA-MB-231 breast
RXF 393 renal = test system: RXF 393 renal
SF-268 CNS = test system: SF-268 CNS
SF-295 CNS = test system: SF-295 CNS
SF-539 CNS = test system: SF-539 CNS
UACC-257 melanoma = test system: UACC-257 melanoma
M14 melanoma = test system: M14 melanoma

Measured: growth

N#CSc1c[nH]c2cccc(/C=C/C(=O)/C=C(O)/C=C/c3cccc4[nH]cc(SC#N)c34)c12
active: DU-145 prostate -78.7% | K-562 leukemia -12.9% | MALME-3M melanoma -82.3% | MDA-MB-231 breast -78.3% | RXF 393 renal -62.9% | SF-268 CNS -31.9% | SF-295 CNS -87.7% | SF-539 CNS -68.5% | UACC-257 melanoma -27.4% | M14 melanoma -59.7%

COc1ccc2cc(-c3ccnc4c(N=Nc5ccc(Cl)cc5)c(N)nn34)ccc2c1
inactive: DU-145 prostate 105% | K-562 leukemia 86.5% | MALME-3M melanoma 97.8% | MDA-MB-231 breast 101% | RXF 393 renal 115% | SF-268 CNS 101% | SF-295 CNS 102% | SF-539 CNS 103% | UACC-257 melanoma 84.2% | M14 melanoma 92.8%

Cc1ccc(CNc2ccc3nc(CCC(C)C)[nH]c3c2)cc1
inactive: DU-145 prostate 101% | K-562 leukemia 79.2% | MALME-3M melanoma 90.9% | MDA-MB-231 breast 86% | RXF 393 renal 96% | SF-268 CNS 91.2% | SF-295 CNS 95.1% | SF-539 CNS 94.4% | UACC-257 melanoma 89.7% | M14 melanoma 96.2%

O=C1/C(=C/c2ccc(O)c(O)c2)COc2ccc(-c3ccccc3)cc21
inactive: DU-145 prostate 26.5% | K-562 leukemia 15.3% | MALME-3M melanoma 41.2% | MDA-MB-231 breast 12.9% | RXF 393 renal 16.5% | SF-268 CNS 49.4% | SF-295 CNS 42.5% | UACC-257 melanoma 30.4% | M14 melanoma 45.9%
active: SF-539 CNS 9.83%

CC1=C(C(=O)Nc2ccccc2)C(c2ccc3c(c2)OCO3)NC(=S)N1 (stereo not given)
inactive: DU-145 prostate 111% | K-562 leukemia 118% | MALME-3M melanoma 100% | MDA-MB-231 breast 106% | RXF 393 renal 129% | SF-268 CNS 106% | SF-295 CNS 105% | SF-539 CNS 102% | UACC-257 melanoma 107% | M14 melanoma 93%

CN1CCN(CCOc2ccc(-c3cnc4c(-c5ccc(F)cc5)cnn4c3)cc2)CC1
active: K-562 leukemia -6.74% | M14 melanoma -29.8%
inactive: DU-145 prostate 42.2% | MALME-3M melanoma 53.5% | MDA-MB-231 breast 55.1% | RXF 393 renal 48.8% | SF-268 CNS 56.9% | SF-295 CNS 81% | SF-539 CNS 49.5% | UACC-257 melanoma 28.4%

O=C(Nc1ncc(Cc2ccccc2)s1)c1ccc2c(c1)OCCCO2
inactive: DU-145 prostate 27.5% | MALME-3M melanoma 51% | MDA-MB-231 breast 44% | SF-268 CNS 60.4% | SF-295 CNS 15.2% | UACC-257 melanoma 41.4%
active: K-562 leukemia 9.28% | RXF 393 renal -10% | SF-539 CNS -9.3% | M14 melanoma 3.29%

CCCCNC(=O)Oc1ccc(/C(=C(/C)Cc2ccc(OC)cc2)c2ccc(OCCN3CCCCCC3)cc2)cc1
inactive: DU-145 prostate 91.6% | K-562 leukemia 10.3% | MALME-3M melanoma 99.5% | MDA-MB-231 breast 81.5% | RXF 393 renal 75.1% | SF-268 CNS 83.5% | SF-295 CNS 92.2% | SF-539 CNS 95.4% | UACC-257 melanoma 94.4% | M14 melanoma 91.1%

O=[N+]([O-])c1ccc(-c2cn3nc(-c4c[nH]c5ccccc45)sc3n2)cc1
inactive: DU-145 prostate 110% | K-562 leukemia 84.1% | MALME-3M melanoma 89.5% | MDA-MB-231 breast 94% | RXF 393 renal 108% | SF-268 CNS 108% | SF-295 CNS 102% | SF-539 CNS 105% | UACC-257 melanoma 95.3% | M14 melanoma 97%

O=C(CI)NC(=O)NC(=O)NCc1ccccc1
inactive: DU-145 prostate 78.2% | MDA-MB-231 breast 11.3% | RXF 393 renal 48.5% | SF-268 CNS 58.5% | SF-295 CNS 91.6% | SF-539 CNS 27.3% | UACC-257 melanoma 83%
active: K-562 leukemia -59.8% | MALME-3M melanoma -59% | M14 melanoma 6.48%

COC(=O)CC[C@@H]1O[C@@H](c2ccc(F)cc2)[C@@H](O)[C@H]1O
inactive: DU-145 prostate 112% | K-562 leukemia 109% | MALME-3M melanoma 101% | MDA-MB-231 breast 117% | RXF 393 renal 112% | SF-268 CNS 103% | SF-295 CNS 104% | SF-539 CNS 102% | UACC-257 melanoma 107% | M14 melanoma 92.9%

CSc1nn2c(-c3ccc4ccccc4c3)ccnc2c1C#N
active: SF-295 CNS 8.45% | M14 melanoma 5.19%
inactive: DU-145 prostate 43% | K-562 leukemia 11.1% | MALME-3M melanoma 10.1% | MDA-MB-231 breast 27.3% | RXF 393 renal 19% | SF-268 CNS 45.3% | SF-539 CNS 26.3% | UACC-257 melanoma 63%

Clc1ccccc1-c1cnn2cc(-c3ccccc3)cnc12
inactive: DU-145 prostate 87.6% | K-562 leukemia 67.3% | MALME-3M melanoma 89.9% | MDA-MB-231 breast 72.4% | RXF 393 renal 87.6% | SF-268 CNS 85.6% | SF-295 CNS 82.9% | SF-539 CNS 81.3% | UACC-257 melanoma 86.3% | M14 melanoma 91.5%

N=C(N)c1ccc(-c2ccc(-c3ccccc3)s2)cc1
inactive: DU-145 prostate 29.5% | MALME-3M melanoma 97.2% | MDA-MB-231 breast 10.3% | RXF 393 renal 78.7% | SF-268 CNS 76.4% | SF-295 CNS 40.6% | SF-539 CNS 78.5% | UACC-257 melanoma 103% | M14 melanoma 81.1%
active: K-562 leukemia 1.35%

CN1CCN(C(=S)SCCCCOc2cc(=O)oc3ccccc23)CC1
inactive: DU-145 prostate 90.6% | K-562 leukemia 64.3% | MALME-3M melanoma 93.3% | MDA-MB-231 breast 89.1% | RXF 393 renal 99.5% | SF-268 CNS 87.7% | SF-295 CNS 77.7% | SF-539 CNS 98.9% | UACC-257 melanoma 85% | M14 melanoma 103%

Oc1ccc(/C=C/c2ccc(O)cc2)cc1
active: SF-539 CNS -11.4%
inactive: DU-145 prostate 56.9% | K-562 leukemia 69.5% | MALME-3M melanoma 58.9% | MDA-MB-231 breast 80.1% | RXF 393 renal 62.8% | SF-268 CNS 42.7% | SF-295 CNS 88.1% | UACC-257 melanoma 72.3% | M14 melanoma 65%

COc1ccc(/C=C(/c2ccccc2)[N+](=O)[O-])c(OC)c1
inactive: DU-145 prostate 38.6% | MDA-MB-231 breast 12.1% | SF-268 CNS 14.3% | UACC-257 melanoma 10.4%
active: K-562 leukemia 6.07% | MALME-3M melanoma -27% | RXF 393 renal -67.8% | SF-295 CNS 9.19% | SF-539 CNS -48.5% | M14 melanoma 5.14%

CC(C)(C)n1cc(-c2ccnc(NCCCNS(=O)(=O)c3cccc4ccccc34)c2)c(-c2cccc(F)c2)n1
inactive: DU-145 prostate 89.4% | K-562 leukemia 30.8% | MALME-3M melanoma 113% | MDA-MB-231 breast 80.6% | RXF 393 renal 76.8% | SF-268 CNS 85.2% | SF-295 CNS 63.9% | SF-539 CNS 72.4% | UACC-257 melanoma 94.4% | M14 melanoma 73.3%

FC(F)(F)c1ccc(Cn2cc(CSc3nc4ccccc4s3)nn2)cc1
inactive: DU-145 prostate 108% | K-562 leukemia 97.1% | MALME-3M melanoma 111% | MDA-MB-231 breast 99% | RXF 393 renal 104% | SF-268 CNS 101% | SF-295 CNS 95.8% | SF-539 CNS 106% | UACC-257 melanoma 87% | M14 melanoma 100%

CC(C)(C)c1cc(Cl)c(O)c(CNCCO)c1
inactive: DU-145 prostate 113% | K-562 leukemia 102% | MALME-3M melanoma 112% | MDA-MB-231 breast 115% | RXF 393 renal 98.1% | SF-268 CNS 106% | SF-295 CNS 97% | SF-539 CNS 107% | UACC-257 melanoma 110% | M14 melanoma 104%

Oc1c(CN2CCOCC2)cc(COCc2ccccc2)c2cccnc12
active: SF-539 CNS 4.65% | UACC-257 melanoma -9.19%
inactive: DU-145 prostate 38% | K-562 leukemia 14.8% | MALME-3M melanoma 21.2% | MDA-MB-231 breast 43.1% | RXF 393 renal 58.5% | SF-268 CNS 23.7% | SF-295 CNS 30.8% | M14 melanoma 12%

Cc1cn(-c2cc(NC(=O)c3cncc(C#Cc4c(N)ncc5ccc(F)cc45)c3)cc(C(F)(F)F)c2)cn1
inactive: DU-145 prostate 70.5% | MALME-3M melanoma 21.5% | MDA-MB-231 breast 27.1% | RXF 393 renal 62.7% | SF-268 CNS 64.6% | SF-295 CNS 85.2% | SF-539 CNS 51.5% | UACC-257 melanoma 52.9% | M14 melanoma 26.6%
active: K-562 leukemia 3.34%

O=S(=O)(Oc1ccc(Br)cc1)c1ccc(Cl)cc1
inactive: DU-145 prostate 93.8% | K-562 leukemia 108% | MALME-3M melanoma 85.5% | MDA-MB-231 breast 117% | RXF 393 renal 114% | SF-268 CNS 99.2% | SF-295 CNS 94.6% | SF-539 CNS 110% | UACC-257 melanoma 118% | M14 melanoma 94.3%

Cc1nn(-c2ccccc2)c(N)c1N=C1NC(=O)/C(=C/c2ccc(Br)cc2)S1
inactive: DU-145 prostate 96.4% | K-562 leukemia 58.8% | MALME-3M melanoma 93.8% | MDA-MB-231 breast 86% | RXF 393 renal 151% | SF-268 CNS 81.6% | SF-295 CNS 87.2% | SF-539 CNS 83.4% | UACC-257 melanoma 111% | M14 melanoma 89.9%

C#CCn1cnc2cnc(Nc3cccc(NC(=O)C=C)c3)nc21
inactive: DU-145 prostate 93.5% [6.25 µM] | MALME-3M melanoma 76.7% [6.25 µM] | MDA-MB-231 breast 81.5% [6.25 µM] | RXF 393 renal 86.6% [6.25 µM] | SF-268 CNS 84.7% [6.25 µM] | SF-295 CNS 72.4% [6.25 µM] | SF-539 CNS 72.3% [6.25 µM] | UACC-257 melanoma 61.5% [6.25 µM] | M14 melanoma 62% [6.25 µM]
active: K-562 leukemia 5.9% [6.25 µM]

C=CCC(CCCC)(C(=O)OCC)C(=O)OCC
inactive: DU-145 prostate 121% | K-562 leukemia 104% | MALME-3M melanoma 106% | MDA-MB-231 breast 105% | RXF 393 renal 105% | SF-268 CNS 113% | SF-295 CNS 113% | SF-539 CNS 100% | UACC-257 melanoma 100% | M14 melanoma 96.8%

COc1ccc(C(=S)N2CCN(c3ccc(Cl)cc3)CC2)cc1
inactive: DU-145 prostate 113% | K-562 leukemia 88% | MALME-3M melanoma 125% | MDA-MB-231 breast 76.7% | RXF 393 renal 126% | SF-268 CNS 100% | SF-295 CNS 117% | SF-539 CNS 102% | UACC-257 melanoma 96.1% | M14 melanoma 99.7%
